The source made the active and inactive calls.
What was measured:
[1] = tested on: Plasmodium falciparum Sir2 (PF13_0152, Sir2A); experiment: Plasmodium falciparum Sir2A binding compounds – biochemical, small-molecule microarray, 635 nm fluorescence, primary screen (AID 1098); details: fluorescence 635 nm, higher = more signal;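 note: score merges spot fluorescence intensity with its signal-to-noise ratio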
[2] = probe aDKK1 binding to arrayed compounds – biochemical, biotinylated probe, 635/667 nm fluorescence, primary screen (AID 1099); details: small-molecule microarray, higher = more signal;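 note: score merges 667nm spot fluorescence with signal to noise across triplicate slides; reference of the scale not given here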
[3] = probe aCHRDL2 binding to arrayed compounds – biochemical, biotinylated probe, 635/667 nm fluorescence, primary screen (AID 1100); details: small-molecule microarray, higher = more signal
[4] = change in splice reporter luminescence, either direction, cell-based, HEK293, spliceosome inhibition project, primary screen (AID 1101); details: HEK293 splicing luciferase reporter, 24 h, higher = more signal, called active from +8 up or from −8 down;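 note: HEK293 cells carrying a splicing-competent luciferase reporter gene; test concentration not given here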
[5] = biological target: Fibroblast growth factor 10 (Homo sapiens) (UniProt O15520); experiment: compounds binding fibroblast growth factor 10 – biochemical, small-molecule microarray, 635 nm fluorescence, primary screen (AID 1102); details: FGF10 binding, fluorescence 635 nm, higher = more signal
Chain of Fibroblast growth factor 10 (Homo sapiens) (O15520 whole entry, looked up): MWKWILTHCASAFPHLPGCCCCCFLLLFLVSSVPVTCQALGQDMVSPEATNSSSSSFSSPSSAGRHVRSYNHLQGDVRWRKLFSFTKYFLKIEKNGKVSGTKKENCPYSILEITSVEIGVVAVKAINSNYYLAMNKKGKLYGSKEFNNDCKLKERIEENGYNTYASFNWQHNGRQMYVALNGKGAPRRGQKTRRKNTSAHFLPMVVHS

[6] = tested on: glycogen synthase kinase-3 (GSK3A per assay name; protocol says GSK3B); experiment: compounds binding glycogen synthase kinase-3 – biochemical, small-molecule microarray, 635 nm fluorescence, GSK3A, primary screen (AID 1103); details: fluorescence 635 nm, higher = more signal; note: the record names both GSK3A and GSK3B
[7] = biological target: Epidermal growth factor receptor (Homo sapiens) (UniProt P00533); experiment: compounds binding epidermal growth factor receptor – biochemical, small-molecule microarray, 635 nm fluorescence, primary screen (AID 1104); details: EGFR binding, higher = more signal;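 note: score merges 667 nm emission intensity with spot signal to noise over triplicate slides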
Chain of Epidermal growth factor receptor (Homo sapiens) (P00533 whole entry, looked up): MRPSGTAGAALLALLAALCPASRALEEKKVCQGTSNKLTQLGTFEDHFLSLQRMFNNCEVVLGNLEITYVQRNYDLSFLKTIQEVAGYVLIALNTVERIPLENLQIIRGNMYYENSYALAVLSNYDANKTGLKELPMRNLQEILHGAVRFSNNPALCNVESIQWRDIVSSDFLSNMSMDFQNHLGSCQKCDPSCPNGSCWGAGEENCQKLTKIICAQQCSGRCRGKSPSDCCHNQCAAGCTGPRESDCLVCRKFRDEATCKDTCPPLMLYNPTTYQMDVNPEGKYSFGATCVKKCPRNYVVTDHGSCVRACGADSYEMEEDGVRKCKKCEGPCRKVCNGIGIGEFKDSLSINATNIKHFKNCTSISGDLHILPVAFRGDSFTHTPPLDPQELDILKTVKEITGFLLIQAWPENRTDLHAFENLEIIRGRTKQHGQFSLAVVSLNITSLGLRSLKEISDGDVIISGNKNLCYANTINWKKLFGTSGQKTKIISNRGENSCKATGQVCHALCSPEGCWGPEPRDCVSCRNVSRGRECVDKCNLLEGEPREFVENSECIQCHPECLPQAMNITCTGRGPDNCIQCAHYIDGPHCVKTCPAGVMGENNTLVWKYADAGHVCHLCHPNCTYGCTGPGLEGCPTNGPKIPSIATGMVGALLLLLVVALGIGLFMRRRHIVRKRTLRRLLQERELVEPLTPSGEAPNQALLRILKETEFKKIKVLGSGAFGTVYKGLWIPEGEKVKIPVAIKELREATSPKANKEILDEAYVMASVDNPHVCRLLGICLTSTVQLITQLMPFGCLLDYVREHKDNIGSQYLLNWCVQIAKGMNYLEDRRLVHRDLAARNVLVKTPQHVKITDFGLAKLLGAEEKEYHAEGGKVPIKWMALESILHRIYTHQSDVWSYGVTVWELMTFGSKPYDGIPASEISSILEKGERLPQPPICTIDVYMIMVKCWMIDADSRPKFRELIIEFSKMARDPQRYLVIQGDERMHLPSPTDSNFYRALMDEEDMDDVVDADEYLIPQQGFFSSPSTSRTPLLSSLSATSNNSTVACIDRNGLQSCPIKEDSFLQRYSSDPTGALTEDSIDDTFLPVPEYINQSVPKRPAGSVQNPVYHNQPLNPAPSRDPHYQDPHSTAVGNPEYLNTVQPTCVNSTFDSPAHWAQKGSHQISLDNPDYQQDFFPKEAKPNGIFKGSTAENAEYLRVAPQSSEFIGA

[8] = biological target: Follistatin-related protein 3 (Homo sapiens) (UniProt O95633); experiment: compounds binding follistatin-related protein 3 – biochemical, small-molecule microarray, 635 nm fluorescence, primary screen (AID 1105); details: FSTL3 binding, higher = more signal;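 note: score merges emission near 667 nm and signal to noise per printed spot across three slides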
Chain of Follistatin-related protein 3 (Homo sapiens) (O95633 whole entry, looked up): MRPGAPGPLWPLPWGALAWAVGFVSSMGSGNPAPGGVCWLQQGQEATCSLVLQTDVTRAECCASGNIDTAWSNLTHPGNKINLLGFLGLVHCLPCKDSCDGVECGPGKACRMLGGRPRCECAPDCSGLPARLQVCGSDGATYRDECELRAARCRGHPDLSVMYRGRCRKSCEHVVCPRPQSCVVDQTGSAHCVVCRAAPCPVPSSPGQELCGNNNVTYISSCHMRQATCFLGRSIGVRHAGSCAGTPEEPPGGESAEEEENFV

[9] = biological target: Dickkopf-related protein 1 (Homo sapiens) (UniProt O94907); experiment: small molecules binding DKK1 protein – biochemical, small-molecule microarray, 635 nm fluorescence scan, primary screen (AID 1106); details: higher = more signal;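 note: score merges emission near 667 nm with signal to noise over three replicate slides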
Chain of Dickkopf-related protein 1 (Homo sapiens) (O94907 whole entry, looked up): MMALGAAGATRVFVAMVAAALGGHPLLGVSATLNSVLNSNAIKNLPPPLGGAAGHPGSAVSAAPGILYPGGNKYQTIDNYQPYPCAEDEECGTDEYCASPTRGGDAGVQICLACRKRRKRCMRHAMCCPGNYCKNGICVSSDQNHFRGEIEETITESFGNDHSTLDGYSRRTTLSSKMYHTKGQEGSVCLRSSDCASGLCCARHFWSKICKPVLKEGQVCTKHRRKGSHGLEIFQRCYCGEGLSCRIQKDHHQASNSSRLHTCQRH

[10] = tested on: Inhibin beta A chain (activin A); experiment: small molecules binding activin A – biochemical, small-molecule microarray, 635 nm fluorescence scan, primary screen (AID 1107); details: INHBA, higher = more signal;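 note: mouse activin A protein probed at 4.33 µg/mL on printed slides; score merges bound-protein fluorescence near 667 nm with spot signal-to-noise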

Structure (SMILES)	composite z-score [1]	composite z-score [2]	composite z-score [3]	z-score [4]	composite z-score [5]	composite z-score [6]	composite z-score [7]	composite z-score [8]	composite z-score [9]	composite z-score [10]
COCCOC(=O)N1C(=O)[C@@]2(c3cc(C#CCNC(N)=O)ccc31)[C@H](c1ccc(O)cc1)N1[C@H](c3ccccc3)[C@H](c3ccccc3)OC(=O)[C@H]1[C@@H]2C(=O)NC[C@H](O)c1ccccc1	0.193	0.614	0.689	0.716 (inactive)	1.05	0.727	0.222	1.34	1.52	0.342
C=CCNC(=O)[C@@H]1[C@H]2C(=O)O[C@H](c3ccccc3)[C@H](c3ccccc3)N2[C@H](c2ccc(OCCO)cc2)[C@@]12C(=O)Nc1ccccc12	1.06	0.454	-0.0808	-0.0935 (inactive)	0.772	0.839	0.254	0.774	0.228	0.344
CCCNC(=O)[C@@]1(c2ccc([N+](=O)[O-])cc2)CC(=O)N(CC23CC4CC(CC(C4)C2)C3)[C@@H]1c1ccc(CO)cc1	0.814	0.644	-0.0905	0.228 (inactive)	0.425	0.108	0.533	1.34	0.138	-0.247
Cc1cc(C)cc(N2C(=O)CS(=O)(=O)C2c2cccc([N+](=O)[O-])c2)c1 (stereo not given)	0.195	0.734	0.788	-0.352 (inactive)	0.612	0.124	0.518	0.366	0.122	0.826
CC=CC(O)C1C=CC2C(=O)N(c3ccccc3)C(=O)C2N1Nc1ccc(C(C)C)cc1 (stereo not given)	0.534	0.75	0.973	-0.235 (inactive)	0.878	1.24	0.122	1.3	0.14	0.841
C=CC[C@@H](OC(=O)Nc1ccc(OC)cc1)c1ccc(O)c2ccccc12	1.43	-0.0942	-0.0826	-0.806 (inactive)	1.2	1.28	1.06	1.4	1.23	1.07
O=C1OCC=C[C@H]2OC34C=CCN(c5ccc(Cl)cc5)C(=O)[C@H]3N(CCCCCCO)C(=O)[C@@H]4[C@@H]12 (stereo not given in full)	2.08	0.0526	0.731	-0.313 (inactive)	-1.17	-0.799	-1.78	-1.58	-1.22	-0.087
COc1ccc(CCNC(=O)[C@@]2(Sc3ccc(C)cc3)CC(=O)N(Cc3ccccc3Cl)[C@@H]2c2ccc(CO)cc2I)cc1	0.661	0.195	0.989	-1.1 (inactive)	-0.778	0.351	-1.08	-0.78	-1.15	1.24
COc1ccc([Si](C)(C)[C@@H]2[C@@H](CCn3cc([C@H](O)c4ccccc4)nn3)O[C@]3(C(=O)N(Cc4cccc(N5CCOC5=O)c4)c4ccccc43)[C@H]2C)cc1	-1.35	-0.231	0.658	1.7 (inactive)	-1.02	-1.01	-0.901	-0.995	-1.13	-0.495
COC(=O)[C@@]1(Cc2ccccc2)[C@H]2c3cc(C(=O)N(C)C)n(Cc4c(-c5ccccc5)noc4C)c3C[C@H]2CN1C(=O)c1ccccc1	0.609	0.898	1.18	0.762 (inactive)	0.377	0.638	0.144	0.0261	-0.0672	1.22
COc1ccc(C(=O)Nc2cccc(CN3C(=O)[C@]4(O[C@H](CC(=O)N5CCC[C@H]5CO)[C@@H]([Si](C)(C)c5ccc(OC)cc5)[C@@H]4C)c4ccccc43)c2)cc1	1.27	-0.202	-0.067	-0.0342 (inactive)	0.703	1.12	0.317	0.737	0.65	-0.0762
[N-]=[N+]=NCc1ccccc1C[C@@]1(C(=O)NCC(O)CO)N=C(c2ccc(OCCCO)cc2)O[C@@H]1c1ccccc1CN=[N+]=[N-] (stereo not given in full)	1.71	-0.0331	0.884	0.135 (inactive)	1.33	0.712	-0.747	-0.203	-0.643	0.688
CN1C=C(C(=O)OCCS(C)(=O)=O)C(C(=O)OCCS(C)(=O)=O)=CC(CCCO)=CC1C1CC1 (stereo not given)	-0.274	-0.209	-0.0925	0.788 (inactive)	0.428	-0.256	-0.14	0.0695	-0.596	-0.0932
O=C1N(CCS(=O)(=O)c2ccccc2)Cc2ccccc2[C@H]2OC(c3ccc(OCCCO)cc3)=N[C@@]12CCS(=O)(=O)c1ccccc1	1.55	0.883	1.13	-0.872 (inactive)	1.03	0.916	0.423	0.411	0.13	1.03
Cc1ccc(S[C@]2(C(=O)O)CC(=O)N(C3Cc4ccccc4C3)[C@@H]2c2ccc(CO)cc2I)cc1	0.787	0.425	1.05	-0.0201 (inactive)	-0.345	-0.695	-1.04	-0.75	-0.649	1.11
CC(C)c1ccc(NN2C(C(O)c3c(F)cccc3Cl)C=CC3C(=O)N(c4ccccc4)C(=O)C32)cc1 (stereo not given)	0.683	1.24	1.13	-1.11 (inactive)	0.62	0.852	0.389	0.766	-0.247	0.945
COC(=O)[C@@]1(Cc2ccccc2)[C@H]2c3cc(C(=O)N4CCCC4)n(C)c3C[C@H]2CN1C(=O)c1ccccc1	0.762	1.23	0.892	-1.91 (inactive)	-0.175	0.237	-0.141	0.803	-0.477	1.1

Source: PubChem BioAssay
